The supplement of paper PMC11732987, “Enantioselective OTUD7B fragment discovery through chemoproteomics screening and high-throughput optimisation” (Communications Chemistry, 2025)

Key:
Experiment in all cases: log2 ratio of Biotin-Ahx-Ub-VS probe labelling (fragment/DMSO); higher = less target engagement (more negative = stronger competition), active = hit call of the paper (q ≤ 0.05, log2 ratio ≤ -1)
Settings in all cases: compound concentration: 200 uM; treatment time: 3 h
OTUD6B = target: T1, OTUD6B (UniProt Q8N6M0)
T1 sequence (whole entry): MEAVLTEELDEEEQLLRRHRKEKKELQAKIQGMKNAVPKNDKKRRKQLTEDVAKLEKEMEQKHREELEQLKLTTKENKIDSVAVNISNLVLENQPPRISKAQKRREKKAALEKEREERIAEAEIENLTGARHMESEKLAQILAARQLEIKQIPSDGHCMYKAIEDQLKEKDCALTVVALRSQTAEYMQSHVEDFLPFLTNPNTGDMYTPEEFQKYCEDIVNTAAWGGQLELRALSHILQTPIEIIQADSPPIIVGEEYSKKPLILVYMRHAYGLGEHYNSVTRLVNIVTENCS
Outline: (§1)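 Lysate from HEK293T cells, 495 µg per sample in Tris/CHAPS/IGEPAL buffer with protease inhibitors, was treated for 3 h in triplicate with fragment at 200 µM or vehicle. Biotin-Ahx-Ub-VS was next added at 0.5 µM final for 1 h. The labelled DUBs were enriched with NeutrAvidin, digested with LysC and trypsin, and run by diaPASEF LC-MS/MS, with values given as average log2 fragment/vehicle ratios by unpaired t-test on global-median-normalised Spectronaut quantities of proteins with ≥2 unique peptides.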

OTUD7B = target: T2, OTUD7B (UniProt Q6GQQ9)
T2 sequence (whole entry): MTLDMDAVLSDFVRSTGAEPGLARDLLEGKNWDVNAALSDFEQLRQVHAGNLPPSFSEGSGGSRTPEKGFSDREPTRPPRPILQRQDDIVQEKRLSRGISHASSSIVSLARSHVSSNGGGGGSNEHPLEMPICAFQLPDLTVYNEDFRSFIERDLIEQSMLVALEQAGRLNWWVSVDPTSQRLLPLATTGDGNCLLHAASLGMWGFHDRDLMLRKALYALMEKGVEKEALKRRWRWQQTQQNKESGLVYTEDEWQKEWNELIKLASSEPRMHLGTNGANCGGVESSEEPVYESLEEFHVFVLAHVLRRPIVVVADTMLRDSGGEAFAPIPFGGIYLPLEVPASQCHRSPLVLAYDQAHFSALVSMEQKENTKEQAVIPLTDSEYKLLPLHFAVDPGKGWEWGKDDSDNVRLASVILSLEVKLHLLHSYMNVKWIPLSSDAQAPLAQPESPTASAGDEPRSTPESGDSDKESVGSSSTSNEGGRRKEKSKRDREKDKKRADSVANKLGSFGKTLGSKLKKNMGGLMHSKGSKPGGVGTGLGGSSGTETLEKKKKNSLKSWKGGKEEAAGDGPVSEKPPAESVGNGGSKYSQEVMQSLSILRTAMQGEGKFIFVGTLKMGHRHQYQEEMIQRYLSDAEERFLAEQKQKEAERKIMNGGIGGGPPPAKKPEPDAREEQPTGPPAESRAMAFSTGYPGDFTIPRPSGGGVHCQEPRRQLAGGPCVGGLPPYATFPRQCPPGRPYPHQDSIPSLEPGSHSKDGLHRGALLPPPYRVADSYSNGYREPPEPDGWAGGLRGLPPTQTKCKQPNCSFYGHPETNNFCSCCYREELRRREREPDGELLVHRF
Outline: as §1

PRPF8 = PRPF8 (UniProt Q6P2Q9)
Outline: as §1

PSMD7 = target: T3, PSMD7 (UniProt P51665)
T3 sequence (whole entry): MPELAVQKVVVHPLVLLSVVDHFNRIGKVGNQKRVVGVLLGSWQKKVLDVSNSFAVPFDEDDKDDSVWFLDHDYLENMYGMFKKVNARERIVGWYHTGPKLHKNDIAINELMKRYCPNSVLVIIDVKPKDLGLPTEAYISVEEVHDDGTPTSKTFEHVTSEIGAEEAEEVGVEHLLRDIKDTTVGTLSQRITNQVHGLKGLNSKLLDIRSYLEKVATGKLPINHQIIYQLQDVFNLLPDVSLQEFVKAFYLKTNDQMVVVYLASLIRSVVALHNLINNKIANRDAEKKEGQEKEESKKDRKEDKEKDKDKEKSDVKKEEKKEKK
Outline: as §1

UCHL1 = UCHL1 (UniProt P09936)
UCHL1, sequence (P09936 whole entry, looked up): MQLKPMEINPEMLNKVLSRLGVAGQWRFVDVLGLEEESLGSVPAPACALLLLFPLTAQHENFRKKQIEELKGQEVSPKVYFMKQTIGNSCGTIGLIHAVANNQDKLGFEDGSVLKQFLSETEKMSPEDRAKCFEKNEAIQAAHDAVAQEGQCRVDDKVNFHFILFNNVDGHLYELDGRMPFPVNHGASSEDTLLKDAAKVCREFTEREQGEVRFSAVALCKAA
Outline: as §1

UCHL3 = target: T4, UCHL3 (UniProt P15374)
T4 sequence (whole entry): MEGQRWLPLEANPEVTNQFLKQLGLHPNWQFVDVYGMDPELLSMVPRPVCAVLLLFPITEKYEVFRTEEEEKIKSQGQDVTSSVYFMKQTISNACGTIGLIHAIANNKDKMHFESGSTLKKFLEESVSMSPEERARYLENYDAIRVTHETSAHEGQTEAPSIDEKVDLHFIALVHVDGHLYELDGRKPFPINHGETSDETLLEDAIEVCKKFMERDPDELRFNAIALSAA
Outline: as §1

UCHL5 = target: T5, UCHL5 (UniProt Q9Y5K5)
T5 sequence (whole entry): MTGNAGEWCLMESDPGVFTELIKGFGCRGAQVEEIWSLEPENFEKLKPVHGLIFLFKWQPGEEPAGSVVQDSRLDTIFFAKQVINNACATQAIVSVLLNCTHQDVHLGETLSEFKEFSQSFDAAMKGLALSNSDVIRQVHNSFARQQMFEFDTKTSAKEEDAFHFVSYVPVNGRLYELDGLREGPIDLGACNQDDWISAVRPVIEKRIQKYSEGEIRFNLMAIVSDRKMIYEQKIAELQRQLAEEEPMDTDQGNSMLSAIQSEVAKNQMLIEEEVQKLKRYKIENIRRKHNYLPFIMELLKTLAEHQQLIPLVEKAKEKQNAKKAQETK
Outline: as §1

USP10 = USP10 (UniProt Q14694)
USP10, sequence (Q14694 whole entry): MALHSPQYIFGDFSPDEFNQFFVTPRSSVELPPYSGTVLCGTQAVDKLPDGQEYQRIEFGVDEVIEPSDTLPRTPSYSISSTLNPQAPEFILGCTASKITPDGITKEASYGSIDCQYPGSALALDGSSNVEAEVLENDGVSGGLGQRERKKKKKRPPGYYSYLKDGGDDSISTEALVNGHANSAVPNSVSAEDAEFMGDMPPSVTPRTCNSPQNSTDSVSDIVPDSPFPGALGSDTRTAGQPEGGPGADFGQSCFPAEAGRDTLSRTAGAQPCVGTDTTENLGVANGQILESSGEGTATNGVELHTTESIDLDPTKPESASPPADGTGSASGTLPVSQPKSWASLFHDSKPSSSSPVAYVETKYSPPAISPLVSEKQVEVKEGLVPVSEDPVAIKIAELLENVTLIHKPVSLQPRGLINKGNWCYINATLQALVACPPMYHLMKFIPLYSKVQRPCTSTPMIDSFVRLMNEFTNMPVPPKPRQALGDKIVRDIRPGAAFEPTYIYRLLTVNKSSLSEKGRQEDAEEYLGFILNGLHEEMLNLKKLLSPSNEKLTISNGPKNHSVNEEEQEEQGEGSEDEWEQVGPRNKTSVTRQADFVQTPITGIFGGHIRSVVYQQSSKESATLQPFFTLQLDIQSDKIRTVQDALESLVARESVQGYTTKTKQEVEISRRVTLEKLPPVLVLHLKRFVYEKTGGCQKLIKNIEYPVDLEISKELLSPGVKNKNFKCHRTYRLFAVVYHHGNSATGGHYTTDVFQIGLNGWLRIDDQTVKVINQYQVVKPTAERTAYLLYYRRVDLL
Outline: as §1

USP15 = target: T6, USP15 (UniProt Q9Y4E8)
T6 sequence (whole entry): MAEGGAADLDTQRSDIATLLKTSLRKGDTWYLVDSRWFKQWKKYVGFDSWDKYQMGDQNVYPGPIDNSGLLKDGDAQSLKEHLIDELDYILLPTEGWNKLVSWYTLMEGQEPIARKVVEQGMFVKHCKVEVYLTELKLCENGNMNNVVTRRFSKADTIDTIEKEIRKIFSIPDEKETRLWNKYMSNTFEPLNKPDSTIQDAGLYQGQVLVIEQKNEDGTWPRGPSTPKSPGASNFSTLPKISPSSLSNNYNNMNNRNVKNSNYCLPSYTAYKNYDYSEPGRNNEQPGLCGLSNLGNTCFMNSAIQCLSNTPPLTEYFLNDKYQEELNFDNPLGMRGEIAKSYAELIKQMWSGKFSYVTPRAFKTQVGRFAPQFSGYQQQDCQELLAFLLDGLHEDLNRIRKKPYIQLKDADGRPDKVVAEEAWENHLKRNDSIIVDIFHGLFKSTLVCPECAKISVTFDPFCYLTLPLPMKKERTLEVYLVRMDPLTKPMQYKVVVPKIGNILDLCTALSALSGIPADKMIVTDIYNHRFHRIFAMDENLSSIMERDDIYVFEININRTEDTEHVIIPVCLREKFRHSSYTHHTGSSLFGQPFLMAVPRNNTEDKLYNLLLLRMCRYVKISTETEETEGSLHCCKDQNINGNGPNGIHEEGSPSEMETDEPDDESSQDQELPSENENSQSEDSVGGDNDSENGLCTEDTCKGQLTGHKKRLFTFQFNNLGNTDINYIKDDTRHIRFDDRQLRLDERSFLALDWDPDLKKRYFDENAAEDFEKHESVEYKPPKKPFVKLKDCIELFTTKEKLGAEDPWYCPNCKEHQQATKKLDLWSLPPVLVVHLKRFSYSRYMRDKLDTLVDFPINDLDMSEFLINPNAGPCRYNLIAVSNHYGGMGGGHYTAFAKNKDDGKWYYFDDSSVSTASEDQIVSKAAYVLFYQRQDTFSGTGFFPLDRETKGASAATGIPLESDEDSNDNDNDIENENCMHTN
Outline: as §1

USP16 = USP16 (UniProt Q9Y5T5)
USP16, sequence (Q9Y5T5 whole entry, looked up): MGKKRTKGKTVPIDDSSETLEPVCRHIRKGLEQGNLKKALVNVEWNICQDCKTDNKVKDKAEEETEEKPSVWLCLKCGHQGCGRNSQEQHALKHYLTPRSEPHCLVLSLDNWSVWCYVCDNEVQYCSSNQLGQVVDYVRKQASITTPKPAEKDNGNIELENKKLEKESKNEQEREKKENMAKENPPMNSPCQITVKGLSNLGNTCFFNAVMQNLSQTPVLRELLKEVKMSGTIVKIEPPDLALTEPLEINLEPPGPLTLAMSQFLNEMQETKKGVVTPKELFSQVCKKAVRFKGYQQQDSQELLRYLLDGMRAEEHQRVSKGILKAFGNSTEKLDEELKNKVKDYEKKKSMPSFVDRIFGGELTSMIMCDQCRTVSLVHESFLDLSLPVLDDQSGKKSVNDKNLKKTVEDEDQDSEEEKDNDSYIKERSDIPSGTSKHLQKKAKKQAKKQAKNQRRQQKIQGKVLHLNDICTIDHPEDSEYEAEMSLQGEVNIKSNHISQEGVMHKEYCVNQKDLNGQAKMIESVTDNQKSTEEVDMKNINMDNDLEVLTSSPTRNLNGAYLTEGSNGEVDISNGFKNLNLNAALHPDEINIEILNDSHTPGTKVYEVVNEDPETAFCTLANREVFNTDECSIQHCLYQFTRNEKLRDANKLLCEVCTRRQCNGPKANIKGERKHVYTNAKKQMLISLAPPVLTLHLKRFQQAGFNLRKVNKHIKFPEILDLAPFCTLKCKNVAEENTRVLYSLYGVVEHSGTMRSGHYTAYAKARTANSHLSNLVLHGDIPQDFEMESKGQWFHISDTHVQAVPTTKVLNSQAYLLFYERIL
Outline: as §1

Measured: log2 ratio of Biotin-Ahx-Ub-VS probe labelling

O=C(CCl)N1CCC(c2ccn[nH]2)C1 (stereo not given)
inactive: OTUD6B -0.234 | OTUD7B -0.648 | PRPF8 -0.154 | PSMD7 -0.294 | UCHL1 -0.579 | UCHL3 -0.0683 | UCHL5 -0.213 | USP10 -0.079 | USP15 -0.555 | USP16 -0.161
